SMN2 splice enh = enhancers of SMN2 splice variant expression. 210,000 compounds, 2.8% hits. Potency, µM (doses to about 46.1 µM), inactives show at the top dose activity change, positive = activation, actives largely listed as activators. HEK293 SMN2-luciferase splicing reporter, luminescence, 30-36 h. AID 1458; note: % of control where 0% means no effect; nearly all actives have a fitted effect of over 55% in size
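qHTS luciferase splicing reporter: luminescence rises when SMN2 exon 7 is included in transfected HEK293 cells. Compound exposure lasted 30-36 h at 37C, with 4.5 mM final sodium butyrate as control, followed by a ONE-Glo read.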
Rab9 promoter act = activators of Rab9 promoter | Potency, µM (doses to about 9.22 µM), for inactives: at the highest dose activation, negative = inhibition, most hits filed as activators | 320,000 compounds, 2.8% hits | Huh7 Rab9 promoter-luciferase reporter, luminescence, 24 h; note: % of control where 0% means no effect; nearly all actives have a fitted effect of over 60% in size
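Steps: seed 1500 Huh7 Rab9-luc cells per well, rest 2 h at 37 °C; add compound in DMSO; incubate 24 h; add luciferase reagent, 10 min ambient; read luminescence.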
ELG1 genotoxic = inducers of genotoxicity in HEK293T ELG1-luciferase cells | HEK293T ELG1-luciferase reporter, luminescence, 16 h | Potency, µM (top dose mostly 46 µM), without a hit: at the top dose activity change, positive = activation, most hits filed as activators | 330,000 compounds, 1.3% hits | AID 504466; note: % of control where 0% means no effect; nearly all actives have a fitted effect of over 60% in size
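Luminescence read-out: rising ELG1-luciferase signal, reflecting elevated ELG1 protein under genetic stress, flags genotoxic compounds. Cells were treated for 16 hr at 37 °C before ONE-Glo detection.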
FLuc modulator = firefly luciferase modulation, counter-screen for miR-21 project; P08659; purified FLuc, Km substrates, luminescence inhibition; Potency, µM (titrated, usually from 57.5 µM), for inactives: top-dose activity change, negative = inhibition, actives largely listed as inhibitors; 360,000 compounds, 6.9% hits;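 note: plate controls were vehicle for no effect and reference inhibitor for full effect; nearly all actives have a fitted effect of over 55% in size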
Target sequence (P08659 whole entry, looked up): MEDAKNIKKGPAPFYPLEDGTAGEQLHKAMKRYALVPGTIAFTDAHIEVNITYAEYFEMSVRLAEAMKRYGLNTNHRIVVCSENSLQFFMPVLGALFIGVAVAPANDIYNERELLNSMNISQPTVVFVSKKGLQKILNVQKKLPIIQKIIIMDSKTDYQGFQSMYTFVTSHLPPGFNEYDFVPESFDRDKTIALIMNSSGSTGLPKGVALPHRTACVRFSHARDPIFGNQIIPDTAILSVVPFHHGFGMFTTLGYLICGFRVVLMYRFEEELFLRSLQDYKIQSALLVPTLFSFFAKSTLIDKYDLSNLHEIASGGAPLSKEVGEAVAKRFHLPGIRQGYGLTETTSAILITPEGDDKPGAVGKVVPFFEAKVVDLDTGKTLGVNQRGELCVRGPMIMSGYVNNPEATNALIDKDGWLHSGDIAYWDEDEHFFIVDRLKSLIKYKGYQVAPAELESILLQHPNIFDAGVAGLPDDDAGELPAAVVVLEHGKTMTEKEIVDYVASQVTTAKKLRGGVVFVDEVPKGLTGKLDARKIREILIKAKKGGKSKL
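Purified P. pyralis luciferase (10nM final) with 10uM D-luciferin and 10uM ATP (Km levels) in 50mM Tris acetate pH 7.5, 10mM Mg acetate, 0.01% Tween-20, 0.05% BSA; qHTS 6-point titration, ~60 µM downward; luminescence read.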
ELG1 repair inh = ELG1-dependent DNA repair inhibition; HEK293T ELG1-luciferase reporter, luminescence, 16 h; DNA damage induced by 5-fluorouridine; Potency, µM (top dose mostly 46.1 µM), for inactives: at the top dose activity change, negative = inhibition, actives largely listed as inhibitors; 330,000 compounds, 2.3% hits; note: % is set by controls: 0 for no effect and ±100 for the full control effect; nearly all actives have a fitted effect of over 55% in size
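DMSO vehicle served as the neutral condition. Each well held 2,000 cells given 5-fluorouridine plus compound; after 16 hr at 37 °C/5% CO2, ONE-Glo was added and luciferase measured 30 min later.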
NPC1 promoter act = activates the NPC1 promoter | Huh7 NPC1 promoter luciferase reporter, 24 h | Potency, µM (top dose mostly 9.22 µM), inactives show top-dose activation, usual class: activators | 320,000 compounds, 2.4% hits | AID 485313; note: % of control where 0% means no effect; nearly all actives have a fitted effect of over 60% in size
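Luminescence read-out of NPC1 promoter-driven luciferase in stably transfected Huh7 cells; compounds delivered in DMSO and left 24 h at 37C, 5% CO2, qHTS titration format.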
* marks the source's active call; other numbers are inactive results; ? = inconclusive; . = not tested or not shown; [ ] = remark or other dose. Most compounds without a hit are left out; they make up all but 9.2% or so of the library. Calls come from the whole dose curve; as a rule, active = well fitted curve in the direction sought with a large enough effect; inconclusive = small, poorly fitted or top-dose-only effect, or another doubt; inactive = no such curve, though single readings can be large; an effect the other way counts as inactive or inconclusive. Potency is the fitted concentration of half-maximal effect.

SMILES	SMN2 splice enh	Rab9 promoter act	ELG1 genotoxic	FLuc modulator	ELG1 repair inh	NPC1 promoter act
CCOC(=O)c1sc2ncn(CC(=O)Nc3cc(C)cc(C)c3)c(=O)c2c1C	-1.6%	.	.	1.5%	.	.
O=C(N/N=C/c1cn(CCOc2ccccc2)c2ccccc12)c1ccncc1	-23.5%	-14.0%	-3.0%	?	-12.1%	0.7%
CCn1ncc(/C=N/NC(=O)c2ccc3c(c2)OCO3)c1C	17.0%	6.8%	6.7%	16.9µM*	-8.1%	-10.2%
CCCc1noc(-c2ccc(-c3ccccc3)cc2)n1	?	1.58µM*	?	1.51µM*	?	1.58µM*
COc1ccc(C(=O)/C(C#N)=N/Nc2ccc([N+](=O)[O-])cc2)cc1	-69.5%	-52.0%	-14.4%	-19.4%	1.3µM*	-37.3%
Cc1ccccc1-c1nnc(-c2cccs2)o1	20µM*	?	?	12µM*	?	18.5%
COc1cc(C(=O)Nc2ccc3nc4n(c(=O)c3c2)CCCC4)ccc1Br	.	-1.5%	-2.8%	-0.4%	-4.6%	-2.0%
Cc1cccc(C)c1NC(=O)c1ccc(-c2ccc(Cl)cc2Cl)o1	-3.2%	-11.1%	-29.8%	-1.3%	13µM*	6.4%
CC(C)C(=O)Nc1cccc(-c2cnc3ccccc3n2)c1	-7.5%	?	?	15.1µM*	-1.2%	?
CCOc1ccc(C(=O)NCCc2csc(-c3ccc(C(F)(F)F)cc3)n2)cc1OCC	.	.	.	-0.2%	.	.
Cc1ccc(NC(=O)c2cc3c(s2)CCC3)cc1S(=O)(=O)N1CCOCC1	-36.5%	-3.7%	-15.5%	13.5µM*	23.1µM*	4.5%
COc1cc2cc(CN(Cc3cccnc3)C(=O)Nc3ccccc3)c(=O)[nH]c2cc1OC	8.2%	-9.7%	-1.9%	-14.8%	7.3µM*	-8.8%
Cc1ccc(-n2ncc(C(=O)NCc3ccc4c(c3)OCO4)c2C2CCN(C(=O)OC(C)(C)C)CC2)cc1C	.	.	.	-5.9%	.	.
CNC(=S)Nc1cccc(-c2cnc3ccccc3n2)c1	.	?	?	16.9µM*	?	?
Cc1c2cnn(-c3ccccc3)c(=O)c2c(C)n1CC(=O)NCc1ccc(Cl)cc1	-2.3%	.	.	-2.4%	.	.
O=C(NCc1ccccc1)c1cccnc1	.	-5.5%	-1.0%	1.0%	6.8%	-6.0%
CCCOC(=O)c1ccc(NC(=O)C2CCCO2)cc1 (stereo not given)	?	3.98µM*	?	?	?	?
CN(CCC#N)C(=O)COC(=O)c1c2c(nc3ccccc13)/C(=C/c1ccco1)CC2	22.4µM*	?	7.8%	10.7µM*	?	?
O=C(CSc1nc(-c2ccc(Cl)cc2)cs1)Nc1cccc([N+](=O)[O-])c1	-59.7%	-6.5%	1.3%	9.53µM*	-18.5%	1.8%
Cc1ccc(OCc2nc(-c3ccc(C(=O)NCc4ccc(OC(C)C)cc4)cc3)oc2C)cc1	.	.	.	-4.5%	.	.
CCOc1ccc(C(=O)COC(=O)CC)cc1	3.0%	-0.4%	-0.5%	5.36µM*	18.4%	-1.8%
COc1ccccc1C(=O)Nc1ccc2c(c1)OCCO2	12.6µM*	1.78µM*	?	7.57µM*	?	3.16µM*
COc1ccc([C@H]2CC(=O)C=C(c3cc(F)ccc3F)C2)cc1OC	.	-5.4%	-1.1%	0.9%	?	-1.2%
O=c1[nH]c(CN2CCN(c3ccccc3)CC2)nc2scc(-c3ccccc3)c12	?	-7.0%	-11.1%	-2.0%	-17.1%	-10.2%
Cc1ccccc1-c1nc2ccccc2[nH]1	11.2µM*	?	?	16.9µM*	?	?
SMILES	SMN2 splice enh	Rab9 promoter act	ELG1 genotoxic	FLuc modulator	ELG1 repair inh	NPC1 promoter act
CCCCCC(=O)Nc1cccc(C2=NOC3(C2)C[C@@H](C(N)=O)N(C(=O)Cc2ccc([N+](=O)[O-])cc2)C3)c1 (stereo not given in full)	.	-9.7%	1.1%	-14.5%	13µM*	-4.2%
C=CC[C@@H](CC(=O)N(CCO)Cc1ccccc1)C(=O)NC[C@H](OC(=O)[C@@H](CC=C)Cc1ccc(F)cc1)c1ccccc1	.	.	-8.3%	.	5.8µM*	.
Cn1cc(/C=N/Nc2ccccc2)c2ccccc21	?	?	?	13.5µM*	3.6%	14.4%
O=S1(=O)CCN(Cc2ccccn2)CC1	-14.9%[9.22 µM]	-3.1%	-0.3%	4.4%	-0.5%	-2.0%
CCc1ccc(NC(=O)CN(c2ccc(Cl)cc2)S(=O)(=O)c2ccsc2C(=O)OC)cc1	.	.	.	2.9%	.	.
O=C(CSc1nnc(-c2cccnc2)n1Cc1ccco1)Nc1nc(-c2ccc(F)cc2)cs1	-53.3%	-1.9%	-6.9%	15.1µM*	20.6µM*	1.5%
Cc1ccccc1C(=O)OCC(=O)Nc1cccc(S(=O)(=O)NC2=NCCC2)c1	.	.	-1.2%	.	4.0%	.
Cn1c(/C(C#N)=C/c2ccncc2)nc2ccccc21	-5.7%	-4.7%	0.4%	-12.3%	0.2%	-4.7%
CN(C(=O)C(=O)Nc1ccc2nc3n(c(=O)c2c1)CCCCC3)c1cccc(C(F)(F)F)c1	-7.6%	.	.	-1.1%	.	.
N#CCCn1c(=O)c(CCc2ccccc2)nc2cnc(Oc3cccc(Cl)c3)nc21	-35.3%	.	.	.	.	.
Cc1cc2oc(C(=O)Nc3sc4c(c3C(=O)NCC3CCCO3)CCCC4)cc(=O)c2cc1C (stereo not given)	-9.8%	.	.	-3.6%	.	.
CCn1nc(C)c(/C=N\NC(=O)c2ccc3c(c2)OCO3)c1C	18.8%	2.5%	15.4%	23.9µM*	?	5.2%
Fc1ccc(Cc2cn3cc(-c4ccc(Cl)cc4)nc3s2)cc1	?	.	.	0.601µM*	.	.
NC(=S)N/N=C1\CC(c2ccc3c(c2)OCCCO3)Oc2ccc(F)cc21 (stereo not given)	.	0.6%	-6.9%	15.1µM*	3.66µM*	-0.7%
O=C(Nc1cccc(Cl)c1)c1ccc2ncsc2c1	.	3.55µM*	?	19µM*	?	3.98µM*
C=CC[C@H](CC(=O)N(CCO)Cc1ccccc1)C(=O)N[C@@H](COC(=O)[C@@H](CC=C)Cc1ccc(F)cc1)Cc1c[nH]c2ccccc12	.	.	-10.3%	.	20.6µM*	.
Cc1ccsc1C(=O)OCc1cc(=O)n2ccsc2n1	.	1.41µM*	?	10.7µM*	?	2.51µM*
CC(N)(COP(=O)(O)O)C(=O)O (stereo not given)	-8.2%	.	.	.	.	.
CCC(C)NC(=O)CN1C(=O)c2cccnc2Sc2ccccc21 (stereo not given)	.	.	.	4.3%	.	.
O=C(c1ccc2ccccc2c1)N1CCN(Cc2ccccc2)CC1	.	22.4%	8.2%	21.3µM*	?	?
CCN1/C(=C/c2ccc3cc(C)ccc3[n+]2CC)Sc2cc(C)ccc21	-63.1%	-41.3%	-4.5%	-11.6%	2.06µM*	-33.9%
CCC(=O)Nc1nc2ccc([N+](=O)[O-])cc2s1	.	3.4%	-1.2%	-17.7%	-4.8%	19.8%

Screening data (PubChem)
